Assay results published in PubChem BioAssay (NCATS).
Records with an inconclusive call do not appear. Where a call stands in place of a potency, no number is given. The source made the active and inactive calls. Calls follow the shape of the dose curve; as a rule, active = well fitted inhibition curve with a large enough effect; inconclusive = small, poorly fitted or top-dose-only effect; inactive = flat fitted curve, though single readings scatter.

How the values were obtained:
Assay in all cases: qHTS profiling for inhibitors of Plasmodium falciparum proliferation (AID 504749); also: nearly all actives have a fitted effect of over 60% in size
Settings in all cases: P. falciparum in erythrocytes, SYBR Green DNA, 72 h; series mostly up to 28.7 µM
CP335 = test system: CP335
Outline: (§1)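 Parasite proliferation within erythrocytes, 72 h exposure. Endpoint: SYBR Green I fluorescence after overnight lysis at room temperature. Controls: 0.29 uM artemisinin, DMSO.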

DFO2036 = test system: DFO2036
Outline: as §1

DIV14 = test system: DIV14
Outline: as §1

DIV17 = test system: DIV17
Outline: as §1

DIV30 = test system: DIV30
Outline: as §1

Dd2 = test system: Dd2
Outline: as §1

ECU = test system: ECU
Outline: as §1

FAB9 = test system: FAB9
Outline: as §1

GB4 = test system: GB4
Outline: as §1

HB3 = test system: HB3
Outline: as §1

ICS = test system: ICS
Outline: as §1

JCK = test system: JCK
Outline: as §1

N140 = test system: N140
Outline: as §1

P93_24 = test system: P93_24
Outline: as §1

P94_40 = test system: P94_40
Outline: as §1

PAD = test system: PAD
Outline: as §1

PC15 = test system: PC15
Outline: as §1

PC26 = test system: PC26
Outline: as §1

PC49 = test system: PC49
Outline: as §1

SC27B = test system: SC27B
Outline: as §1
Potency is read from the fitted curve at half-maximal effect.

| SMILES | Potency (CP335) | Potency (DFO2036) | Potency (DIV14) | Potency (DIV17) | Potency (DIV30) | Potency (Dd2) | Potency (ECU) | Potency (FAB9) | Potency (GB4) | Potency (HB3) | Potency (ICS) | Potency (JCK) | Potency (N140) | Potency (P93_24) | Potency (P94_40) | Potency (PAD) | Potency (PC15) | Potency (PC26) | Potency (PC49) | Potency (SC27B) |
| --- | --- | --- | --- | --- | --- | --- | --- | --- | --- | --- | --- | --- | --- | --- | --- | --- | --- | --- | --- | --- |
| CC(C)CCON=O | inactive | inactive | inactive | inactive | inactive | inactive | inactive | inactive | inactive | inactive | inactive | inactive | inactive | inactive | inactive | inactive | inactive | inactive | inactive | inactive |
| O=C1CN(O)C(c2ccccc2)=c2cc(Cl)ccc2=N1 | inactive | inactive | inactive | inactive | inactive | inactive | inactive | inactive | inactive | inactive | inactive | inactive | inactive | inactive | inactive | inactive | inactive | inactive | inactive | inactive |
| [N-]=[N+]=CC(=O)OCC(N)C(=O)O (stereo not given) | inactive | inactive | inactive | inactive | inactive | inactive | inactive | inactive | inactive | inactive | inactive | inactive | inactive | inactive | inactive | inactive | inactive | inactive | inactive | inactive |
| CNC(=O)OCC[N+](C)(C)C | inactive | inactive | inactive | inactive | inactive | inactive | inactive | inactive | inactive | inactive | inactive | inactive | inactive | inactive | inactive | inactive | inactive | inactive | inactive | inactive |
| CC(=O)OC1CN2CCC1CC2 (stereo not given) | inactive | inactive | inactive | inactive | inactive | inactive | inactive | inactive | inactive | inactive | inactive | inactive | inactive | inactive | inactive | inactive | inactive | inactive | inactive | inactive |
| Cn1sc(Cl)cc1=O | inactive | inactive | inactive | inactive | inactive | inactive | inactive | inactive | inactive | inactive | inactive | inactive | inactive | inactive | inactive | inactive | inactive | inactive | inactive | inactive |
| CN1C2CCC1CC(OC(c1ccccc1)c1ccc(Cl)cc1)C2 (stereo not given) | 6.01 µM (active) | 11.2 µM (active) | 7.57 µM (active) | 7.57 µM (active) | 7.57 µM (active) | 10 µM (active) | 6.31 µM (active) | 11.2 µM (active) | 6.01 µM (active) | 12.6 µM (active) | 3.55 µM (active) | 12.6 µM (active) | 11.2 µM (active) | 8.91 µM (active) | 10 µM (active) | 12.6 µM (active) | 3.98 µM (active) | 7.57 µM (active) | 5.01 µM (active) | 11.2 µM (active) |
| CC[N+](C)(CC)CCOC(=O)C(O)(c1ccccc1)c1ccccc1 | inactive | inactive | inactive | inactive | inactive | inactive | inactive | inactive | inactive | inactive | inactive | inactive | inactive | inactive | inactive | inactive | inactive | inactive | inactive | inactive |
| C[C@]12CCC(=O)C[C@@H]1CC[C@@H]1[C@@H]2CC[C@]2(C)[C@@H](O)CC[C@@H]12 | inactive | inactive | inactive | inactive | inactive | inactive | inactive | inactive | inactive | inactive | inactive | inactive | inactive | inactive | inactive | inactive | inactive | inactive | inactive | inactive |
| O=C1CCCCC1CN1CCCCC1 (stereo not given) | inactive | inactive | inactive | inactive | inactive | inactive | inactive | inactive | inactive | inactive | inactive | inactive | inactive | inactive | inactive | inactive | inactive | inactive | inactive | inactive |
| COc1ccc2c3c1O[C@H]1C(=O)CC[C@H]4[C@@H](C2)N(C)CC[C@]314 | inactive | inactive | inactive | inactive | inactive | inactive | inactive | inactive | inactive | inactive | inactive | inactive | inactive | inactive | inactive | inactive | inactive | inactive | inactive | inactive |
| O=C(OCCN1CCCCC1)C(O)(c1ccccc1)c1ccccc1 | inactive | inactive | inactive | inactive | inactive | inactive | inactive | inactive | inactive | inactive | inactive | inactive | inactive | inactive | inactive | inactive | inactive | inactive | inactive | inactive |
| O=C1C2CC=CCC2C(=O)N1SC(Cl)(Cl)Cl (stereo not given) | inactive | inactive | inactive | inactive | inactive | inactive | inactive | inactive | inactive | inactive | inactive | inactive | inactive | inactive | inactive | inactive | inactive | inactive | inactive | inactive |
| CNC(C)C(O)c1ccc(O)cc1 (stereo not given) | inactive | inactive | inactive | inactive | inactive | inactive | inactive | inactive | inactive | inactive | inactive | inactive | inactive | inactive | inactive | inactive | inactive | inactive | inactive | inactive |
| O=[N+]([O-])c1ccc(F)c([N+](=O)[O-])c1 | inactive | inactive | inactive | inactive | inactive | inactive | inactive | inactive | inactive | inactive | inactive | inactive | inactive | inactive | inactive | inactive | inactive | inactive | inactive | inactive |
| O=C(CCl)c1ccc(Oc2ccc(C(=O)CCl)cc2)cc1 | inactive | inactive | inactive | inactive | inactive | inactive | inactive | inactive | inactive | inactive | inactive | inactive | inactive | inactive | inactive | inactive | inactive | inactive | inactive | inactive |
| Clc1ccccc1Cl | inactive | inactive | inactive | inactive | inactive | inactive | inactive | inactive | inactive | inactive | inactive | inactive | inactive | inactive | inactive | inactive | inactive | inactive | inactive | inactive |
| Clc1ccc(Cl)cc1 | inactive | inactive | inactive | inactive | inactive | inactive | inactive | inactive | inactive | inactive | inactive | inactive | inactive | inactive | inactive | inactive | inactive | inactive | inactive | inactive |
| CCCC(C)C1(CC)C(=O)NC(=O)NC1=O (stereo not given) | inactive | inactive | inactive | inactive | inactive | inactive | inactive | inactive | inactive | inactive | inactive | inactive | inactive | inactive | inactive | inactive | inactive | inactive | inactive | inactive |
| FC(F)OC(F)(F)C(F)Cl (stereo not given) | inactive | inactive | inactive | inactive | inactive | inactive | inactive | inactive | inactive | inactive | inactive | inactive | inactive | inactive | inactive | inactive | inactive | inactive | inactive | inactive |
| COC([CH2][Hg])CNC(=O)c1ccccc1OCC(=O)O (stereo not given) | inactive | inactive | inactive | inactive | inactive | inactive | inactive | inactive | inactive | inactive | inactive | inactive | inactive | inactive | inactive | inactive | inactive | inactive | inactive | inactive |
| CCCCNCC(O)c1ccc(O)cc1 (stereo not given) | inactive | inactive | inactive | inactive | inactive | inactive | inactive | inactive | inactive | inactive | inactive | 1.12 µM (active) | inactive | inactive | inactive | inactive | inactive | inactive | inactive | inactive |
| c1ccc2sc(SNC3CCCCC3)nc2c1 | inactive | inactive | inactive | inactive | inactive | inactive | inactive | inactive | inactive | inactive | inactive | inactive | inactive | inactive | inactive | inactive | inactive | inactive | inactive | inactive |
| CCON=O | inactive | inactive | inactive | inactive | inactive | inactive | inactive | inactive | inactive | inactive | inactive | inactive | inactive | inactive | inactive | inactive | inactive | inactive | inactive | inactive |
| CCOC(=O)c1ccccc1C(=O)OCC | inactive | inactive | inactive | inactive | inactive | inactive | inactive | inactive | inactive | inactive | inactive | inactive | inactive | inactive | inactive | inactive | inactive | inactive | inactive | inactive |
| ClCC1CO1 (stereo not given) | inactive | inactive | inactive | inactive | inactive | inactive | inactive | inactive | inactive | inactive | inactive | inactive | inactive | inactive | inactive | inactive | inactive | inactive | inactive | inactive |
| [O]=[Cr](=[O])([OH])[O][Cr](=[O])(=[O])[OH] | inactive | inactive | inactive | inactive | inactive | inactive | inactive | inactive | inactive | inactive | inactive | inactive | inactive | inactive | inactive | inactive | inactive | inactive | inactive | inactive |
| [O]=[Cd] | inactive | inactive | inactive | inactive | inactive | inactive | inactive | inactive | inactive | inactive | inactive | inactive | inactive | inactive | inactive | inactive | inactive | inactive | inactive | inactive |
